From ChEMBL document CHEMBL3988442, “University of Dundee, Small-Polar-MMV Screening Library” (2021)
Screen size: about 48,000 compounds; about 13,000 (27%) showed an effect of 50% or more. The list shows a part of the results.

test system: Wolbachia pipientis; experiment: Anti-Wolbachia Cell-Based Screen; format: functional; set-up: scale not given: in the data most compounds retested in dose-response had high values; conditions: 5 µM

| SMILES | Percent Effect |
| --- | --- |
| CCOc1nnc(CN2CCCC(c3nc4ccccc4[nH]3)C2)s1 (stereo not drawn) | -5.507% |
| CC1CCN(C)c2ccccc2N1C(=O)c1ccnc(-n2cncn2)c1 (stereo not drawn) | -2.842% |
| COCCN1CCC(CN(CC2CCCO2)C(=O)Cc2cccs2)CC1 (stereo not drawn) | 153.6% |
| CN(C)CCNC(=O)Cn1cnc2cc(NC(=O)C3CC3)ccc21 | 109.1% |
| Cc1nn(C)c2c(NCc3cccnc3)nc(C3CC3)nc12 | -0.9652% |
| CCc1n[nH]c(C2CN(CC(=O)NCCc3ccsc3)CCO2)n1 (stereo not drawn) | -8.362% |
| COCC(C)(O)CNC(=O)COc1ccccc1OC (stereo not drawn) | 1.741% |
| CN(C)C(=O)CO[C@@H]1CN(Cc2ccccc2F)[C@@H]2CCCO[C@@H]21.O=C(O)C(F)(F)F | -3.753% |
| COc1ccccc1[C@@H]1CN(Cc2cnc(N(C)C)nc2)C[C@H]1C(=O)O | -3.277% |
| COCCN(Cc1ccccc1)C(=O)c1csc(-c2nnc[nH]2)n1 | 98.7% |
| Cc1nc(CN2C(=O)COC3(CCN(CC4CC4)CC3)C2C)cs1.O=C(O)C(F)(F)F (stereo not drawn) | 98.79% |
| CCc1nc(C2CCCN(C(=O)C3=NN(CC)C(=O)CC3)C2)no1 (stereo not drawn) | 20.67% |
| COc1c(C)cnc(CN2CCOC(Cn3nc(C)nc3C)C2)c1C (stereo not drawn) | -9.057% |
| O=S1(=O)C[C@@H]2[C@H](C1)N(Cc1cc(F)cc(F)c1)CCN2CCO | 1.937% |
| CC(C)OC(=O)CCNC(=O)Nc1cccc2ncccc12 | -2.669% |
| O=C(C1CC1)N1CCC2(COCc3cnc(NCc4ccco4)nc32)C1 (stereo not drawn) | 107.6% |
| CCOCCN1CCN(Cc2nnc(C3CC3)o2)CC1 | -12.93% |
| CCOc1ccc(N(CCC#N)C(=O)c2ccnc(SC)c2)cc1 | 9.969% |
| CN(C)CC1(O)CCN(C(=O)Cc2ccc(Cl)c(Cl)c2)C1 (stereo not drawn) | -5.552% |
| CN1C(=O)CCC12CCN(c1ccc(C#N)cn1)CC2.O=C(O)C(F)(F)F | 114% |
| CCC(CC)C(=O)NCCc1ccn(-c2ccccc2)n1 | 133.4% |

| SMILES | Percent Effect |
| --- | --- |
| Cc1cccc(OCCCNC(=O)NC(C)c2nncn2C)c1 (stereo not drawn) | 6.947% |
| COc1ccc(-c2n[nH]cc2CN(C)CCCN2CCOCC2)c(F)c1 | 4.429% |
| c1ccc2oc(C3CCN(Cc4ncon4)CC3)nc2c1 | -12.07% |
| Cc1cccc(CN2CCC3(CC2)NC(=O)CC3c2ccccc2)n1.O=C(O)C(F)(F)F (stereo not drawn) | 109.2% |
| COc1ccc(CN(C)[C@@H]2CN(C(=O)c3cccnc3)C[C@H]2O)cc1 | 87.24% |
| Cc1ccc(C2CCCN2S(=O)(=O)N(C)Cc2cnn(C)c2)o1 (stereo not drawn) | 13.71% |
| CN(Cc1ccc2c(c1)OCO2)C(=O)c1ccc(C2CCCO2)s1 (stereo not drawn) | -6.874% |
| COc1cccc(-c2cc(NCCO)nc3[nH]ccc23)n1 | 17.98% |
| CCc1noc(C)c1C(=O)N1CCCC1Cn1cc(C)cn1 (stereo not drawn) | 5.124% |
| CCOc1ccc(CC(CNC(=O)c2ccco2)C(N)=O)cc1 (stereo not drawn) | -3.482% |
| O=C(Nc1ccnn1C1CCCC1)c1ccc(NC2CC2)nc1 | -4.734% |
| CN1CC(c2cc(O)nc(NCc3cccc(F)c3)n2)CC1=O (stereo not drawn) | 104.4% |
| CCCNc1ncc(CN2CCC3(CC2)CNC(=O)C3)cn1 | -5.134% |
| CC(C)N(C)Cc1cnc2n1CCN(C(=O)c1cccs1)C2 | 6.203% |
| CC(=O)N1CCC(N2C[C@@H](F)[C@@H](OCc3nc4ncccc4[nH]3)C2)CC1 | -11.9% |
| O=S(=O)(NCCn1cc(C2CCOC2)nn1)c1ccc(Cl)cc1 (stereo not drawn) | 2.449% |
| Cc1ccc(N2CCC3(CCN(C(=O)C4CCOC4)CC3)CC2)nn1 (stereo not drawn) | -12.92% |
| CCOCCn1nc(C)cc1C(=O)N1CC[C@](C)(O)[C@H](C)C1 | -22.18% |
| Cc1cnn(Cc2cc(F)ccc2F)c1NC(=O)CNC(=O)C1CC1 | -28.4% |
| CC(C)n1cnc2c(-c3cccnc3)nc(C3CCNCC3)cc21.Cl.Cl | -47.69% |
| CN(C)CC(O)Cn1cc(NCc2ccc(Br)cc2)cn1 (stereo not drawn) | 110.4% |

| SMILES | Percent Effect |
| --- | --- |
| CC(C)(NCc1cccc(C#N)c1)c1ccc2c(c1)OCO2 | 0.8425% |
| CN(C)c1cc2c(nn1)CCN(C(=O)Cc1noc3ccccc13)C2 | 12.15% |
| CCOc1ccccc1C1=CCN(C(=O)C2CCN(C)C(=O)C2)CC1 (stereo not drawn) | 103.5% |
| Cc1cccn2c(=O)cc(CN3CCCC3Cn3cncn3)nc12 (stereo not drawn) | 14.6% |
| Cn1cnnc1SCC(=O)N1C[C@H]2CC[C@@H]1CN(Cc1cccnc1)C2 | -4.246% |
| CC(C)(C)c1nc(CN2CCCC2c2nnc3ccccn23)no1 (stereo not drawn) | 104.6% |
| O=C(CCn1cncn1)NCC1CCOC1 (stereo not drawn) | 0.0368% |
| O=C1CCC2(CCCN(C(=O)c3ccco3)CC2)N1 (stereo not drawn) | -12.15% |
| CC(C)(C)C(Cn1cccn1)NC(=O)c1ccco1 (stereo not drawn) | 126.5% |
| O=C(O)C(F)(F)F.O=C(O)C(F)(F)F.c1ccc(OCc2nnc3n2CCN(Cc2ccco2)C3)nc1 | 6.411% |
| Cc1nc(CCN2CCC(Oc3ccccc3F)CC2)c(C)s1 | 0% |
| CCOC(=O)CNC(=O)N1CCC(OC)c2ccccc2N(C)C(=O)C1 (stereo not drawn) | 109.7% |
| CN1C(=O)C(C)(C)COc2cc(NS(=O)(=O)c3ccccc3F)ccc21 | 192.1% |
| O=c1n(Cc2ccccc2F)nc2ncccn12 | 224.5% |
| O=C1CCSCC(C(=O)N2CCN(C3CCCCC3)CC2)N1 (stereo not drawn) | 2.707% |
| O=C(COc1ccc(Br)cc1F)Nc1cn[nH]c1 | -2.369% |
| CC(C)(C)NC(=O)CN1CCCN(Cc2cc(C#N)ccc2F)CC1 | -2.969% |
| CSCC[C@@H](CO)n1ccnc1-c1ccc(C)o1 | -18.99% |
| COc1ccc(Oc2ncccc2F)cc1CN1CCCC1 | -25.38% |
| Cc1cnn(CCCNC(=O)N2CCCCC(N3CCCC3)C2)c1 (stereo not drawn) | -6.749% |
| O=C(CCC(=O)N1CCNC(=O)C1c1cccc(F)c1)NC1CCCC1 (stereo not drawn) | -14.56% |
